# Results filed as inconclusive are left out. Calls of active or inactive are those of the source. Rule for the calls, unless noted: active = hit-call score of the fitted dose curve at least 0.9, where 1 is the maximum; inactive = score below 0.9.
# Columns and labels:
# [1] = target: Paired box protein Pax-6 (Homo sapiens) (UniProt P26367); assay: ATG_Pax6_CIS: Attagene CIS-FACTORIAL HepG2 Assay for human Paired Box 6 (PAX6) (AID 2282956); conditions: HepG2 CIS-FACTORIAL PAX6 reporter transcription, RNA readout; actives raise or lower the signal
# Sequence of Paired box protein Pax-6 (Homo sapiens) (P26367 whole entry, looked up): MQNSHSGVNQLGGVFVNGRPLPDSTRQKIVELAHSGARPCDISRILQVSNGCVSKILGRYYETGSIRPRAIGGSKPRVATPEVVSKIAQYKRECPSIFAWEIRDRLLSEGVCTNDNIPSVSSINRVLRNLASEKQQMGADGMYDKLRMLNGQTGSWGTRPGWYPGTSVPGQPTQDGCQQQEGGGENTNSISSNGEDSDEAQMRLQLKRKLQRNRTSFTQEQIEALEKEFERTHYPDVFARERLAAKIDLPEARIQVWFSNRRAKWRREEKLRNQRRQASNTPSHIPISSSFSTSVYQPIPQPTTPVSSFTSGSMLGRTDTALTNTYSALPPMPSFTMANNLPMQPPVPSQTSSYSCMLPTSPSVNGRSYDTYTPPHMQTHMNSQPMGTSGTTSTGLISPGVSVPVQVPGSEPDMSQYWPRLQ
# Procedure, shortened: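 Readout: reporter transcript fluorescence after RT-PCR and capillary electrophoresis. Cells: HepG2, transiently transfected with cis-regulated MRTUs. Exposure 24 h. Gain or loss of signal fitted bidirectionally relative to DMSO.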
# [2] = ATG_PXRE_CIS: Attagene CIS-FACTORIAL HepG2 Assay for human Pregnane X Receptor Element (PXRE) (AID 2282957); conditions: HepG2 Attagene CIS-FACTORIAL PXRE reporter, mRNA; actives raise or lower the signal
# Procedure, shortened: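 Fluorescent capillary electrophoresis of amplified reporter cDNA gave the signal, collected 24 h after dosing HepG2 cells that held transfected cis-element reporter constructs.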
# [3] = ATG_PPRE_CIS: Attagene CIS-FACTORIAL HepG2 Assay for human Peroxisome Proliferator-activated Response Element (PPRE) (AID 2282958); conditions: HepG2 PPRE cis-element reporter, Attagene transcription factor profiling; actives raise or lower the signal
# Procedure, shortened: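 DMSO served as negative control and baseline for bidirectional curve fitting. Signal came from PPRE-regulated reporter mRNA in HepG2 cells, measured 24 h post-dosing by RT-PCR, 6-FAM primer extension and capillary electrophoresis.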
# [4] = ATG_RORE_CIS: Attagene CIS-FACTORIAL HepG2 Assay for human RAR-related Orphan Receptor Element (RORE) (AID 2282959); conditions: HepG2 Attagene cis-factorial RORE reporter, mRNA; actives raise or lower the signal
# Procedure, shortened: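 Transfect HepG2 with MRTUs; treat 24 h; extract RNA; RT with oligo(dT); PCR with reporter-specific primers; 6-FAM primer extension; HpaI digest 2 h at 37 C; capillary electrophoresis. Fit vs DMSO, bidirectional.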
# [5] = ATG_Sox_CIS: Attagene CIS-FACTORIAL HepG2 Assay for human SRY-box transcription factor (SOX) (AID 2282960); conditions: HepG2 Attagene cis-factorial SOX reporter, mRNA; actives raise or lower the signal
# Procedure, shortened: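 Fluorescence-labelled cDNA fragments from reporter transcripts, sized by CE, give the signal. Cells: HepG2, transiently transfected with cis-regulated reporter units. Exposure 24 h; DMSO negative control; bidirectional curve fitting.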
# [6] = target: Transcription factor Sp1 (Homo sapiens) (UniProt P08047); assay: ATG_Sp1_CIS: Attagene CIS-FACTORIAL HepG2 Assay for human Specificity Protein 1 (Sp1) (AID 2282961); conditions: HepG2 Sp1 cis-reporter transcription, actives raise or lower the signal
# Sequence of Transcription factor Sp1 (Homo sapiens) (P08047 whole entry, looked up): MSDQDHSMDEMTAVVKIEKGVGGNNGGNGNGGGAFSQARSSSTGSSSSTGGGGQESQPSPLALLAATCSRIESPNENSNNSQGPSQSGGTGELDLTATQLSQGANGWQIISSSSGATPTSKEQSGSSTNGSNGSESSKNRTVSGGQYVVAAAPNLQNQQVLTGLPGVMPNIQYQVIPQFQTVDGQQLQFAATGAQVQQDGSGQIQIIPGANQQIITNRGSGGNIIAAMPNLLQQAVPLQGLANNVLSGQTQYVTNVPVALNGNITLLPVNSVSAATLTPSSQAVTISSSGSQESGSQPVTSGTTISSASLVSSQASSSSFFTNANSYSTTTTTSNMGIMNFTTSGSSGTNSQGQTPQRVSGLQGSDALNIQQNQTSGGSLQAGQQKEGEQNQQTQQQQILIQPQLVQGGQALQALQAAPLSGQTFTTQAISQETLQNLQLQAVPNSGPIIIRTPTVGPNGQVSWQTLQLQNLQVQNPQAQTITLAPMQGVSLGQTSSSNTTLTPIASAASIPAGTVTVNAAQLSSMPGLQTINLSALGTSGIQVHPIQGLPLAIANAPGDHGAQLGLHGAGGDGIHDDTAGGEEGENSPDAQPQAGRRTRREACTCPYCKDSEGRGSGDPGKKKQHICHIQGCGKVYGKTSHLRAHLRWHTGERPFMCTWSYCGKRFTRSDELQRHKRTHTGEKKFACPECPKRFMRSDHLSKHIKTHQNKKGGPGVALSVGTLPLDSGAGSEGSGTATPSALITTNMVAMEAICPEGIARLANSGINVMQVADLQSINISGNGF
# Procedure, shortened: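 Chemicals are dosed onto HepG2 cells transfected with multiple cis-promoter reporter constructs, and after 24 h reporter RNA is reverse-transcribed, PCR-amplified and resolved by capillary electrophoresis for fluorescence quantitation; activity is scored up or down against DMSO.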
# [7] = ATG_SREBP_CIS: Attagene CIS-FACTORIAL HepG2 Assay for human Sterol Regulatory Element Binding (SREBP) (AID 2282962); conditions: HepG2 Attagene cis-factorial SREBP reporter, mRNA; actives raise or lower the signal
# Procedure, shortened: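 Readout: fluorescent reporter-transcript peaks resolved by capillary electrophoresis after RT-PCR. Cells were human HepG2 carrying transfected cis-promoter reporter constructs, dosed for 24 h. Gain or loss of signal was fitted against DMSO controls.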
# [8] = target: Signal transducer and activator of transcription 3 (Homo sapiens) (UniProt P40763); assay: ATG_STAT3_CIS: Attagene CIS-FACTORIAL HepG2 Assay for human Signal Transducer and Activator of Transcription 3 (STAT3) (AID 2282963); conditions: HepG2, Attagene cis-factorial STAT3 reporter transcription; actives raise or lower the signal
# Sequence of Signal transducer and activator of transcription 3 (Homo sapiens) (P40763 whole entry, looked up): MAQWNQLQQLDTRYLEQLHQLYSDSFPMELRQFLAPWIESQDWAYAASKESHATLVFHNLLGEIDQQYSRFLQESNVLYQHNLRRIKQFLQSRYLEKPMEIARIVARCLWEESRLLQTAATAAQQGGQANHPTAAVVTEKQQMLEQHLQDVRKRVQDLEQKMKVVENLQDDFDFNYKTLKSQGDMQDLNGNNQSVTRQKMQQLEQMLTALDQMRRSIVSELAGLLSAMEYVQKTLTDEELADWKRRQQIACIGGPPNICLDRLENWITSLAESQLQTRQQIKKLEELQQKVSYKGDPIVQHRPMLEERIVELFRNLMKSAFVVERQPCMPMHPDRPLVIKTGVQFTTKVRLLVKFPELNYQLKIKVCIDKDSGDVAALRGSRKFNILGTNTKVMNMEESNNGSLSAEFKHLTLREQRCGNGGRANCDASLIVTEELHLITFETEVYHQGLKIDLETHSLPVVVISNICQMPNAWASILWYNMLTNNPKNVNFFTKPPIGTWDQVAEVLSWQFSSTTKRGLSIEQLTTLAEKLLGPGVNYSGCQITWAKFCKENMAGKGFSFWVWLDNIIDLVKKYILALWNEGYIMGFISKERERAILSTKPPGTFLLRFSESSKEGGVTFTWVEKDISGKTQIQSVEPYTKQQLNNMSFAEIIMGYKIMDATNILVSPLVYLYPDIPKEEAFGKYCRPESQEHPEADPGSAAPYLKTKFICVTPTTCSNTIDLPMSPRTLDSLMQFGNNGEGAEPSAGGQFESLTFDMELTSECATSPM
# Procedure, shortened: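 HepG2, MRTU-transfected, 24 h dosing. RNA → RT → PCR → FAM label → HpaI → CE. Bidirectional fit vs DMSO.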
# [9] = ATG_TCF_b_cat_CIS: Attagene CIS-FACTORIAL HepG2 Assay for human T-Cell-Factor with beta-catenin (TCF/b-cat) (AID 2282965); conditions: HepG2 TCF/beta-catenin cis-reporter transcription, actives raise or lower the signal
# Procedure, shortened: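 Using capillary electrophoresis as the read-out, labelled reporter cDNA fragments from transiently transfected HepG2 were sized and quantified. Exposure lasted 24 hours; activity in either direction was referenced to DMSO.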
# [10] = ATG_TAL_CIS: Attagene CIS-FACTORIAL HepG2 Assay for human TAL Basal Promoter (AID 2282966); conditions: HepG2 Attagene cis-factorial TAL promoter reporter; actives raise or lower the signal;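 note: background control endpoint measuring basal TAL promoter reporter mRNA not a specific factor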
# Procedure, shortened: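 Transiently transfected HepG2 (cis-regulated reporter units), 24 h treatment, mRNA read by fluorescent CE after RT-PCR; bidirectional fit, DMSO baseline.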
# [11] = ATG_TGFb_CIS: Attagene CIS-FACTORIAL HepG2 Assay for human Transforming Growth Factor (TGF) (AID 2282967); conditions: HepG2 Attagene CIS TGFb reporter, mRNA transcription; actives raise or lower the signal
# Procedure, shortened: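 Transient MRTU transfection of HepG2 (FuGene 6). Dose 24 h. TriZol RNA, oligo(dT) RT, PCR, 6-FAM primer extension, HpaI cut, CE. Bidirectional fit, DMSO = baseline.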
# [12] = target: Nuclear receptor subfamily 1 group I member 3 (Homo sapiens) (UniProt Q14994); assay: ATG_CAR_TRANS: Attagene TRANS-FACTORIAL HepG2 Assay for human Constitutive Androstane Receptor (CAR) (AID 2282969; active = hit-call score of the fitted dose curve at least 0.9, where 1 is the maximum;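 note: activators raise reporter mRNA above DMSO so AC50 marks induction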); conditions: HepG2 Attagene TRANS-FACTORIAL CAR reporter
# Sequence of Nuclear receptor subfamily 1 group I member 3 (Homo sapiens) (Q14994 whole entry, looked up, the tested form may be a part): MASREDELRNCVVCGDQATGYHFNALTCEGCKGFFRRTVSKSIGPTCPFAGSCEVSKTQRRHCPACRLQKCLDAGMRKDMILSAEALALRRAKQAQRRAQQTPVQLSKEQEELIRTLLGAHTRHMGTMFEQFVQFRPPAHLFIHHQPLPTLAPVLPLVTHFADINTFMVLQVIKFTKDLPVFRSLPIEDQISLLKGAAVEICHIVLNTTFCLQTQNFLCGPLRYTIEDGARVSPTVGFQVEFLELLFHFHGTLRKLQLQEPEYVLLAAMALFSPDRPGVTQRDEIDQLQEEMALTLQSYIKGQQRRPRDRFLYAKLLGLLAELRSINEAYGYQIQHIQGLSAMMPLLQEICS
# Procedure, shortened: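 Steps: transient transfection of HepG2 with multiple GAL4-UAS reporter units; 24 h compound incubation; RNA isolation, RT-PCR, 6-FAM primer extension, HpaI digest; capillary electrophoresis. Gain-of-signal relative to DMSO negative control.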
# [13] = target: Estrogen receptor (Homo sapiens) (UniProt P03372); assay: ATG_ERa_TRANS: Attagene TRANS-FACTORIAL HepG2 Assay for human Estrogen Receptor alpha (ERa) (AID 2282970; active = hit-call score of the fitted dose curve at least 0.9, where 1 is the maximum); conditions: HepG2 Attagene TRANS ERa GAL4 reporter, mRNA
# Sequence of Estrogen receptor (Homo sapiens) (P03372 whole entry, looked up, the tested form may be a part): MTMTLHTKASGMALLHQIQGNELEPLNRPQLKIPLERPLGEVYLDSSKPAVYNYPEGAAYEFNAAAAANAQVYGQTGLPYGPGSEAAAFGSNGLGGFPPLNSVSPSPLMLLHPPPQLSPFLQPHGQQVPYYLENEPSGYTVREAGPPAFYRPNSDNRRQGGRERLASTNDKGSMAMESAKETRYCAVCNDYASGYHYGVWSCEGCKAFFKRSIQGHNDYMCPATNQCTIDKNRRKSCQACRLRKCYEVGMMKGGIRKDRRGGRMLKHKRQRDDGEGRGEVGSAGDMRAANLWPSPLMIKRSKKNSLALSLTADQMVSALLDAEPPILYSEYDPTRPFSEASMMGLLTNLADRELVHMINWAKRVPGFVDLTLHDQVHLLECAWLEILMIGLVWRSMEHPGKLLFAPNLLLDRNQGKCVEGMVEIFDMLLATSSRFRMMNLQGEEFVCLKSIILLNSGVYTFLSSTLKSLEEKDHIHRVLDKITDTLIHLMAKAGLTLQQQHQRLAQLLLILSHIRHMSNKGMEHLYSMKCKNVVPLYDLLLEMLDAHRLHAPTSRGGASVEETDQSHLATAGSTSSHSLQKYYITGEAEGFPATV
# Procedure, shortened: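 One of 30 multiplexed endpoints from a HepG2 TRANS system, this one reports ERa-Gal4-driven reporter mRNA. Transcripts were quantified 24 hours post-dosing by fluorescent RT-PCR and capillary electrophoresis, with activity scored as induction over DMSO.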
# [14] = target: X-box-binding protein 1 (Homo sapiens) (UniProt P17861); assay: ATG_Xbp1_CIS: Attagene CIS-FACTORIAL HepG2 Assay for human X-box Binding Protein 1 (XBP1) (AID 2282972); conditions: HepG2 XBP1 cis-element reporter, Attagene multiplex; actives raise or lower the signal
# Sequence of X-box-binding protein 1 (Homo sapiens) (P17861 whole entry, looked up, the tested form may be a part): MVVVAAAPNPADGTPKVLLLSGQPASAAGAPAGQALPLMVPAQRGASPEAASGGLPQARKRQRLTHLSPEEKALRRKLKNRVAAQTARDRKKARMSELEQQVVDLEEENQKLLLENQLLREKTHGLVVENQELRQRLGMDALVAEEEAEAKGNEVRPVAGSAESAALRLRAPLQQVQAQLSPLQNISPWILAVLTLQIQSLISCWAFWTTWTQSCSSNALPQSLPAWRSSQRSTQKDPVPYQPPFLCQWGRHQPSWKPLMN
# Procedure, shortened: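 Read-out: fluorescent reporter mRNA fragments resolved by capillary electrophoresis after RT-PCR. Human HepG2 liver cells carried transfected cis-promoter reporter units and were exposed to chemicals for 24 hours. Gain or loss of signal fitted relative to DMSO baseline.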
# [15] = ATG_GAL4_TRANS: Attagene TRANS-FACTORIAL HepG2 Assay for GAL4 (Internal Marker) (AID 2282976; active = hit-call score of the fitted dose curve at least 0.9, where 1 is the maximum); conditions: HepG2 Attagene TRANS GAL4 internal marker reporter
# Procedure, shortened: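 HepG2 cells transiently transfected with multiplexed GAL4-UAS reporter constructs were dosed for 24 h. Reporter mRNA was measured by RT-PCR, 6-FAM primer extension, HpaI digestion and capillary electrophoresis, and gain of signal was fitted relative to DMSO.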
# [16] = target: Estrogen-related receptor gamma (Homo sapiens) (UniProt P62508); assay: ATG_ERRg_TRANS: Attagene TRANS-FACTORIAL HepG2 Assay for human Estrogen-Related Receptor gamma (ERRg) (AID 2282977; active = hit-call score of the fitted dose curve at least 0.9, where 1 is the maximum;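 note: hits increase reporter signal over DMSO so potencies reflect activators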); conditions: HepG2 Attagene TRANS reporter, ERRg transactivation
# Sequence of Estrogen-related receptor gamma (Homo sapiens) (P62508 whole entry, looked up, the tested form may be a part): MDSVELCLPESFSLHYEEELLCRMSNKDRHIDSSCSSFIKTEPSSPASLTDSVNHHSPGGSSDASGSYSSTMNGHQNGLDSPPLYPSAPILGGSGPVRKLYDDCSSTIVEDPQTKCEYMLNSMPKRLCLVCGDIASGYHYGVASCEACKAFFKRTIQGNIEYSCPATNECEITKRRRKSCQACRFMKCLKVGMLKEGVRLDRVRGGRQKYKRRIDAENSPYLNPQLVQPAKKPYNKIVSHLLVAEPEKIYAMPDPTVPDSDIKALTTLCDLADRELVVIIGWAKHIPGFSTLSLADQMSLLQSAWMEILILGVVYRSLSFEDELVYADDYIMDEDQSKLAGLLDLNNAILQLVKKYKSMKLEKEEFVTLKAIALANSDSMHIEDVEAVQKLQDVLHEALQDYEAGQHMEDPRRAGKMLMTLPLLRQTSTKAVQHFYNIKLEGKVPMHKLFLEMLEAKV
# Procedure, shortened: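 Exogenous NR-Gal4 chimera activity measured as reporter transcript induction after 24 h in transiently transfected HepG2 cells. RNA reverse-transcribed, PCR-amplified, 6-FAM-labelled and resolved by capillary electrophoresis; increase over DMSO baseline.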
# [17] = ATG_VDRE_CIS: Attagene CIS-FACTORIAL HepG2 Assay for human Vitamin D Receptor Element (VDRE) (AID 2282968); conditions: HepG2 VDRE cis-reporter transcription, actives raise or lower the signal
# Procedure, shortened: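 Steps: transfect HepG2 with multiple reporter transcription units; dose chemicals 24 h; isolate RNA; RT-PCR; label with 6-FAM primer extension; HpaI digest; capillary electrophoresis. Curves fitted both directions against DMSO.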
# [18] = ATG_TA_CIS: Attagene CIS-FACTORIAL HepG2 Assay for human TA Basal Promoter (AID 2282964); conditions: HepG2 Attagene CIS-factorial TA basal promoter reporter; actives raise or lower the signal
# Procedure, shortened: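 Read-out: fluorescent reporter-transcript fragments resolved by capillary electrophoresis after RT-PCR and HpaI digestion. Source: HepG2 cells carrying transiently transfected multi-reporter cis constructs, treated 24 h. Endpoint fitted bidirectionally relative to DMSO.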
# [19] = ATG_M_19_TRANS: Attagene TRANS-FACTORIAL HepG2 Assay for M19 Transcription Factor (Internal Marker) (AID 2282974; active = hit-call score of the fitted dose curve at least 0.9, where 1 is the maximum); conditions: HepG2 Attagene TRANS-FACTORIAL M19 internal marker reporter
# Procedure, shortened: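 Multiplexed TRANS format: HepG2 liver cells bearing transient GAL4-UAS reporter units, chemical treatment 24 h, reporter transcripts quantified by RT-PCR plus capillary electrophoresis. DMSO defines baseline.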
# [20] = target: Steroid hormone receptor ERR1 (Homo sapiens) (UniProt P11474); assay: ATG_ERRa_TRANS: Attagene TRANS-FACTORIAL HepG2 Assay for human Estrogen-Related Receptor alpha (ERRa) (AID 2282971; active = hit-call score of the fitted dose curve at least 0.9, where 1 is the maximum); conditions: HepG2 Attagene TRANS reporter, ERRa transactivation
# Sequence of Steroid hormone receptor ERR1 (Homo sapiens) (P11474 whole entry, looked up, the tested form may be a part): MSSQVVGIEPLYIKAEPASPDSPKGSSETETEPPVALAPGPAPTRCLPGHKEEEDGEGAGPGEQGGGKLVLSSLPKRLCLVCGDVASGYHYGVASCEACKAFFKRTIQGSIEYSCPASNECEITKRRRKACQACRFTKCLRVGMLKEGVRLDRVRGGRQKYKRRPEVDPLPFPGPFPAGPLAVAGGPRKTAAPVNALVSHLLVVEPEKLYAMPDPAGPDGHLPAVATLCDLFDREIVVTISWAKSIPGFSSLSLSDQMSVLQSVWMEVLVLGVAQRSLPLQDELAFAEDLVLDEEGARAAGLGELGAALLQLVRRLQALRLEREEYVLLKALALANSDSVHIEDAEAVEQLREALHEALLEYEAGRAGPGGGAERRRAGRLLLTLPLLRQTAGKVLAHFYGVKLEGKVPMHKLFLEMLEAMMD
# Procedure, shortened: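 HepG2 cells transiently transfected with multiplexed GAL4-UAS reporter units reading chimeric ERRa-Gal4 activity; 24 h compound exposure. Reporter mRNA measured by RT-PCR, 6-FAM labelling, HpaI digest and capillary electrophoresis; gain of signal fitted versus DMSO baseline.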
smiles,measurement,setting,value
COc1cc(NC(=O)CC(C)=O)c(OC)cc1Cl,outcome,[1],inactive
same,AC50,[2],31.5 µM (active)
same,outcome,[3],inactive
same,outcome,[4],inactive
same,outcome,[5],inactive
same,outcome,[6],inactive
same,outcome,[7],inactive
same,outcome,[8],inactive
same,outcome,[9],inactive
same,outcome,[10],inactive
same,outcome,[11],inactive
same,outcome,[12],inactive
same,outcome,[13],inactive
same,outcome,[14],inactive
same,outcome,[15],inactive
same,outcome,[16],inactive
C=C(C)C(=O)OCCOc1ccccc1,outcome,[1],inactive
same,AC50,[2],68.5 µM (active)
same,outcome,[3],inactive
same,outcome,[4],inactive
same,outcome,[5],inactive
same,outcome,[6],inactive
same,outcome,[7],inactive
same,outcome,[9],inactive
same,outcome,[10],inactive
same,outcome,[11],inactive
same,outcome,[17],inactive
same,outcome,[13],inactive
same,outcome,[14],inactive
same,outcome,[15],inactive
same,outcome,[16],inactive
C=CC(C)(CCC=C(C)C)OC(=O)C(C)C (stereo unspecified),outcome,[1],inactive
same,AC50,[2],8.57 µM (active)
same,outcome,[3],inactive
same,outcome,[4],inactive
same,outcome,[5],inactive
same,outcome,[6],inactive
same,outcome,[8],inactive
same,outcome,[18],inactive
same,outcome,[9],inactive
same,outcome,[10],inactive
same,outcome,[11],inactive
same,outcome,[17],inactive
same,AC50,[13],38 µM (active)
same,outcome,[14],inactive
same,outcome,[19],inactive
CCN(CCC#N)c1ccc(N=Nc2c(Cl)cc([N+](=O)[O-])cc2Cl)cc1,outcome,[1],inactive
same,AC50,[2],1.67 µM (active)
same,outcome,[3],inactive
same,outcome,[4],inactive
same,outcome,[5],inactive
same,outcome,[6],inactive
same,outcome,[8],inactive
same,outcome,[18],inactive
same,outcome,[9],inactive
same,outcome,[10],inactive
same,AC50,[13],4.92 µM (active)
same,outcome,[14],inactive
same,outcome,[16],inactive
O=S(=O)(Oc1ccc(Cl)cc1Cl)c1ccccc1,outcome,[1],inactive
same,AC50,[2],2.2 µM (active)
same,outcome,[3],inactive
same,outcome,[4],inactive
same,outcome,[5],inactive
same,outcome,[6],inactive
same,outcome,[7],inactive
same,outcome,[18],inactive
same,outcome,[9],inactive
same,outcome,[10],inactive
same,AC50,[11],63.4 µM (active)
same,AC50,[17],6.51 µM (active)
same,outcome,[12],inactive
same,AC50,[13],5.33 µM (active)
same,outcome,[14],inactive
same,outcome,[16],inactive
Cc1cccc(OCCOc2cccc(C)c2)c1,outcome,[1],inactive
same,outcome,[2],inactive
same,outcome,[3],inactive
same,outcome,[4],inactive
same,outcome,[5],inactive
same,outcome,[6],inactive
same,outcome,[7],inactive
same,outcome,[8],inactive
same,outcome,[9],inactive
same,outcome,[10],inactive
same,outcome,[11],inactive
same,outcome,[12],inactive
same,outcome,[13],inactive
same,outcome,[20],inactive
same,outcome,[14],inactive
same,outcome,[19],inactive
